For one assay, the target named is Papain (Carica papaya) (UniProt P00784). The experiment in a line: Primary qHTS assay for inhibitors of the protease papain (AID 1645873).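 Also: papain turnover of Z-FR-AMC read as the AMC fluorescence gain over 10 min; series mostly up to about 50 µM.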 For orientation: Quantitative high-throughput screening tests each substance at several concentrations.
In assay [1] the target is Rap guanine nucleotide exchange factor 3 (Homo sapiens) (UniProt O95398). The experiment in a line: Confirmatory qHTS for antagonist of cAMP-regulated guanine nucleotide exchange factor 3 (EPAC1) (AID 1645880). Also: nearly all actives have a fitted effect of over 55% in size. The method in brief: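 Released BODIPY-GDP fluoresces less than Rap1-bound BODIPY-GDP; the signal is followed at 480/540 nm at 5-min intervals over 30 min, after 5 min at room temperature. Reactions contain 100 nM EPAC1, 250 nM RAP1B-BODIPY-GDP and 50 uM GDP; results are normalized to ATA and DMSO.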

The target in assay [2] is N-terminal Xaa-Pro-Lys N-methyltransferase 1 (Homo sapiens) (UniProt Q9BV86). The experiment in a line: Confirmatory qHTS for Inhibitors of N-terminal methyltransferase 1 (NTMT1): MTaseGlo Assay (AID 1645874).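 Also: luminescence from SAH made as NTMT1 methylates SPKRIA peptide using SAM; series mostly up to about 100 µM; nearly all actives have a fitted effect of over 65% in size.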 The method in brief: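 MTase-Glo luminescence measured SAH formed by 125 nM NTMT1 from 100 uM SAM and 1 uM SPKRIA peptide over 30 min at room temperature, following 15 min compound preincubation. Percent inhibition against no-enzyme and DMSO controls gave 4-parameter Hill fits.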

In assay [3] the target is Cytochrome P450 3A4 (Homo sapiens) (UniProt P08684). Kind of assay: Cytochrome P450 family 3 subfamily A member 4 (CYP3A4) small molecule antagonists: luciferase qHTS assay (AID 1645841; active = well fitted curve in the direction sought with a large enough effect in the repeat runs; an effect the other way counts as inactive or inconclusive; also: nearly all actives have a fitted effect of over 45% in size). The method in brief: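 Luminescent CYP3A4 activity readout: compounds plus enzyme-substrate mix 10 min at room temperature, reaction started with NADPH regenerating system for 1 h, stopped with detection reagent, read after 20 min. Ketoconazole served as control.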

Inconclusive results are not listed. Activity calls are given as the source filed them. Unless noted, calls follow the shape of the dose curve; as a rule, active = well fitted curve in the direction sought with a large enough effect; inconclusive = small, poorly fitted or top-dose-only effect, or another doubt; inactive = no such curve, though single readings can be large; an effect the other way counts as inactive or inconclusive.

Chain of Cytochrome P450 3A4 (Homo sapiens) (P08684 whole entry, looked up): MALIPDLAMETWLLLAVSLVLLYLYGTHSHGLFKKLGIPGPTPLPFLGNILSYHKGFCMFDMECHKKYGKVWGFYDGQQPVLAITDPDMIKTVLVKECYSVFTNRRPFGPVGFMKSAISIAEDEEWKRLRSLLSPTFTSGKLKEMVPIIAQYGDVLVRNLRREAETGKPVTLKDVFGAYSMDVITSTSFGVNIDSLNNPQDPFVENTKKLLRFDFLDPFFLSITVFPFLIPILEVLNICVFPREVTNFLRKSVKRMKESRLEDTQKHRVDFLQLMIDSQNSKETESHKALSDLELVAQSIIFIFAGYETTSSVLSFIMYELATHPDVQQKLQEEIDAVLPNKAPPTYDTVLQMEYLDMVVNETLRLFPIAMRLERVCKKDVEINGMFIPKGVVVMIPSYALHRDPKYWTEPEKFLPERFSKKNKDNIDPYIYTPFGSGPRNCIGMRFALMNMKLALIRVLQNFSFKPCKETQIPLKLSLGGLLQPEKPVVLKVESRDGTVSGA
Chain of Rap guanine nucleotide exchange factor 3 (Homo sapiens) (O95398 whole entry, looked up): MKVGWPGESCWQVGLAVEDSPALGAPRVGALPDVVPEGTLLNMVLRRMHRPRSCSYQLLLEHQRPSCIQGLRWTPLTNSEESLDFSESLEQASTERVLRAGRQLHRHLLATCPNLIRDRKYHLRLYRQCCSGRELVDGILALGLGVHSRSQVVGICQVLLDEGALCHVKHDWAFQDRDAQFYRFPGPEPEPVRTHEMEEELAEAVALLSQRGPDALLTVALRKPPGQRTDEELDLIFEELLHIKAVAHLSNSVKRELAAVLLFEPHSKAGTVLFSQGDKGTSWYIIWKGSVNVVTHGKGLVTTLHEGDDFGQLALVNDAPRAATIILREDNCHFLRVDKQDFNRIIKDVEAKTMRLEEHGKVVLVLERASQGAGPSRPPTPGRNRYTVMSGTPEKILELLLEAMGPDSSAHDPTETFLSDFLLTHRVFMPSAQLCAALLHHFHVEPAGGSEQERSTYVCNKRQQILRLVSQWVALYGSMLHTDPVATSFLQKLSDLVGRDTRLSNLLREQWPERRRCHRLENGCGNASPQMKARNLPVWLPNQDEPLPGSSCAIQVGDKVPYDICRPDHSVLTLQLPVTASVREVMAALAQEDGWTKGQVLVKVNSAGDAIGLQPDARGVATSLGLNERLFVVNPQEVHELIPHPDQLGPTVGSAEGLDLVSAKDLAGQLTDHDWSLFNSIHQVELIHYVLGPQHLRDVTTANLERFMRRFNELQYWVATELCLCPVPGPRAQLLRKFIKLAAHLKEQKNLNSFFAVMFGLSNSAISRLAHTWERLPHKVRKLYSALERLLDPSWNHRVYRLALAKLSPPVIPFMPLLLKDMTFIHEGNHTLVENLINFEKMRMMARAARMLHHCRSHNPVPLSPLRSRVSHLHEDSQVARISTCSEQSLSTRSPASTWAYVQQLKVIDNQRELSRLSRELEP
Chain of N-terminal Xaa-Pro-Lys N-methyltransferase 1 (Homo sapiens) (Q9BV86 whole entry, looked up): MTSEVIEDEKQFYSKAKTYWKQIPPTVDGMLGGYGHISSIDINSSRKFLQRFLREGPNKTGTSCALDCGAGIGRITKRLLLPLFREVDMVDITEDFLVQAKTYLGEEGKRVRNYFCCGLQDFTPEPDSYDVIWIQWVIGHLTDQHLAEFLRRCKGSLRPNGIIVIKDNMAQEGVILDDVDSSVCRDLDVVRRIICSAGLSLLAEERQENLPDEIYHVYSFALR
Chain of Papain (Carica papaya) (P00784 whole entry, looked up): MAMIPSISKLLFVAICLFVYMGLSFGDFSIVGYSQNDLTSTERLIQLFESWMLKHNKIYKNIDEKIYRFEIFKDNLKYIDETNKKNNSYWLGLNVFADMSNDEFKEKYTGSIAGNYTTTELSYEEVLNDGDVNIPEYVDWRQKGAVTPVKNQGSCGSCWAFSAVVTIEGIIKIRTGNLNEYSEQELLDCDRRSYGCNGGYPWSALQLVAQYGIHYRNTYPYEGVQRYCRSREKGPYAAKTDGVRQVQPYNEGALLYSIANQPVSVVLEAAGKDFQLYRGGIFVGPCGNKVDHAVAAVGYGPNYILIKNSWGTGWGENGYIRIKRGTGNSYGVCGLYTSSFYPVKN

Regarding `Oc1ccc(/C=C/c2cc(O)cc(O)c2)cc1`, the outcome (with Papain (Carica papaya); in assay [1]) was inactive.

For `COc1cc(C)c(/C=C/C(C)=C/C=C/C(C)=C/C(=O)O)c(C)c1C`, the outcome in assay [2] was inactive.

Consider `N=C(N)n1cccn1`, for which, in assay [3], the result was inactive.

Consider `Cc1ncc(C[n+]2csc(CCO)c2C)c(N)n1`, for which the call in assay [3] was inactive.

These data come from PubChem BioAssay (NCATS).
